JMJD2A Tudor: inhibitors of human JMJD2A Tudor domain; actives 4.4% (n = 390,000); AlphaScreen JMJD2A-Tudor / H3K4me3 peptide binding; O75164; Potency, µM (doses to about 114 µM), without a hit: at the highest dose activity change, negative = inhibition, actives largely listed as inhibitors; further: potency means the concentration at half of the fitted maximal effect; on the % scale 0 is the no-effect control and ±100 the full control effect; nearly all actives have a fitted effect of over 50% in size
BAZ2B block: blocks human BAZ2B; AlphaScreen BAZ2B-H3K14Ac peptide displacement; Potency, µM (titrated, usually from 114 µM), for inactives: top-dose activity change, negative = inhibition, most hits filed as inhibitors; Q9UIF8; actives 4.4% (n = 360,000); further: potency means the concentration at half of the fitted maximal effect; on the % scale 0 is the no-effect control and ±100 the full control effect; nearly all actives have a fitted effect of over 60% in size
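Complex of BAZ2B and biotin-H3K14Ac (50 nM apiece) forms over 30 min at RT, then faces library compounds up to 110 uM for another 30 min; AlphaScreen beads added, 20 min dark incubation, luminescence read.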
PLK1 PBD block: PLK1 (human) polo-box domain binding inhibition; Plk1 PBD binding of FITC phosphopeptide, fluorescence polarization; Potency, µM, for the others: max response, negative = inhibition, actives largely listed as inhibitors; actives 2.8% (n = 360,000); AID 720504; further: potency means the concentration at half of the fitted maximal effect; series mostly up to about 57 µM; on the % scale 0 is the no-effect control and ±100 the full control effect; nearly all actives have a fitted effect of over 65% in size
G9a block: blocks human histone lysine methyltransferase G9a; G9a H3K9 monomethylation, AlphaScreen, 2 h; actives 8.8% (n = 350,000); Potency, µM (highest dose often 102 µM), inactives show at the highest dose activity, negative = inhibition, most hits filed as inhibitors; Q96KQ7; further: potency means the concentration at half of the fitted maximal effect; on the % scale 0 is the no-effect control and ±100 the full control effect; nearly all actives have a fitted effect of over 75% in size
Target sequence (Q96KQ7 913-1193 limits assumed): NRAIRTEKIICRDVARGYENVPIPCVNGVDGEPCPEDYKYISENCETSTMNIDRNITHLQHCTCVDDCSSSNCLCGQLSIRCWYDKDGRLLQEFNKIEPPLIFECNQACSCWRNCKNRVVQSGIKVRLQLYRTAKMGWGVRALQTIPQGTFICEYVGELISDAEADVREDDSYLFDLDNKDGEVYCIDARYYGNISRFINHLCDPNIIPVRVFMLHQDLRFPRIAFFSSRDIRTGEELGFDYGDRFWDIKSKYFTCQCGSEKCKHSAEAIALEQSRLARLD
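Using a bead-based AlphaScreen, monomethylated H3K9 product from 2 h room-temperature reactions (G9a 20 nM, peptide 500 nM, SAM 20 uM) was detected with 0.5 ug/mL rabbit anti-H3K9me1 antibody.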
PI5P4Ka inh: PI5P4K alpha (human) kinase inhibition | PI5P4Kalpha enzyme, ADP-Glo luminescence, 60 min; hits give low values | actives 1.2% (n = 330,000) | AID 652105 | max response, % | P48426; active means max response of -50% or lower; inconclusive means between -30% and -50%; inactive means -30% or higher; further: value at the top dose of about 77 µM; on the % scale 0 is the no-effect control and ±100 the full control effect
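ADP-Glo luminescence end-point after a 60 min room-temperature kinase reaction. PI5P4Kalpha and substrate in HEPES pH 7.4 buffer with EGTA, 0.1% CHAPS and 5% DMSO; ATP at 5 microM final.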
HP1b chromo inh: inhibitors of HP1-beta chromodomain binding to methylated histone tails; AlphaScreen HP1-beta / biotin-H3K9me3 peptide binding; Potency, µM (titrated, usually from 114 µM), inactives show at the highest dose activity change, negative = inhibition, usual class: inhibitors; actives 0.56% (n = 390,000); AID 540317; further: potency means the concentration at half of the fitted maximal effect; nearly all actives have a fitted effect of over 70% in size
Target sequence (P83916 whole entry, looked up): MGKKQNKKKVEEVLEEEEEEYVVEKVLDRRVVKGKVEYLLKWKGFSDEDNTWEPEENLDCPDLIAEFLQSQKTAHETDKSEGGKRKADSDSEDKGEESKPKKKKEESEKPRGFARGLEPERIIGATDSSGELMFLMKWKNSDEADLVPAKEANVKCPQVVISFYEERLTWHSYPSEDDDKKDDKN
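HP1-beta protein (50 nM final) preincubated 30 min at room temperature with biotinylated H3(1-18)K9me3 peptide (50 nM) in PBS pH 7.4, 0.01% Tween-20, then compound added for 30 min. AlphaScreen streptavidin donor/nickel chelate acceptor beads (10 ug/mL final), 30 min dark, luminescence read.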
Active calls of the source: *; ! = not confirmed by another sample; [ ] = remark or other dose. Shown are actives, neighbours in structure and some others; about 12% of the full set was active somewhere. Unless noted, the call rests on the fitted dose curve; in most records, active means well fitted curve in the direction sought with a large enough effect; inconclusive means small, poorly fitted or top-dose-only effect, or another doubt; inactive means no such curve, though single readings can be large; an effect the other way counts as inactive or inconclusive.

How did CCC(c1nnnn1Cc1ccccc1)N1CCC2(CC1)C(=O)NCN2c1ccccc1 (centres undefined) do in these assays?
PLK1 PBD block: 3%; PI5P4Ka inh: -1

How did NCCc1ccccc1 do in these assays?
JMJD2A Tudor: -1%; PLK1 PBD block: -1%; G9a block: 24%[59 µM]; PI5P4Ka inh: -2; HP1b chromo inh: 37%

Results for COc1ccc(CN(CCc2c[nH]c3ccccc23)Cc2ccc(OC)cc2)cc1 ?
JMJD2A Tudor: inconclusive; PLK1 PBD block: -1%; PI5P4Ka inh: 25; HP1b chromo inh: inconclusive

How did O=C1NC(=O)[C@]2(Cc3ccccc3N3CCN(c4ccccc4)CC32)C(=O)N1Cc1ccccc1 (some centres undefined) do in these assays?
JMJD2A Tudor: inconclusive; BAZ2B block: -33%; PLK1 PBD block: -18%; G9a block: 5µM*; PI5P4Ka inh: inconclusive; HP1b chromo inh: -3%

How did CCOC(=O)[C@]12Cc3c(cc(OC)c(OC)c3OC)[C@H]1N(C)C(=O)c1cc(OC)ccc12 do in these assays?
PLK1 PBD block: 13µM*; PI5P4Ka inh: 1

What do the screens show for `CN1CCN(c2ccc([N+](=O)[O-])c(NCC3CCCO3)c2)CC1` (centres undefined)?
JMJD2A Tudor: -23%; BAZ2B block: 6%; PLK1 PBD block: -6%; G9a block: 28µM*; PI5P4Ka inh: 1; HP1b chromo inh: -7%

Results for Cn1cccc1/C=C1/C(=O)NC(=O)N(C(C)(C)C)C1=O ?
JMJD2A Tudor: -25%; BAZ2B block: -13%; PLK1 PBD block: -10%; G9a block: 9%[12.7 µM]; PI5P4Ka inh: 0; HP1b chromo inh: 12%

Results for O=C(c1c[nH]cc1-c1ccccc1)c1cccc2ccccc12 ?
JMJD2A Tudor: -12%; BAZ2B block: 25µM*; PLK1 PBD block: -10%; G9a block: 25µM*; PI5P4Ka inh: 2; HP1b chromo inh: inconclusive

How did CC1OC1P(=O)(O)O (centres undefined) do in these assays?
G9a block: 25µM*!

Results for CN1C(=O)C(=Cc2ccc(SC3CCCCC3)o2)C(=O)N(C)C1=O ?
JMJD2A Tudor: inconclusive; BAZ2B block: 56µM*; PLK1 PBD block: 0.6µM*; G9a block: 13µM*; PI5P4Ka inh: -6; HP1b chromo inh: inconclusive

How did CCCc1[nH][nH]c(=O)c1C(c1ccccc1)C(C#N)C#N (centres undefined) do in these assays?
JMJD2A Tudor: -27%; BAZ2B block: 5%; PLK1 PBD block: 12µM*; G9a block: inconclusive; PI5P4Ka inh: -50*; HP1b chromo inh: 30%

What do the screens show for `CCCCC/C=C\C[C@@H](/C=C/C=C\C/C=C\CCCC(=O)O)OO`?
G9a block: 16%[59 µM]

Results for Cc1cccc(N2CCN(CCc3ccccc3)CC2)c1C ?
JMJD2A Tudor: -28%; BAZ2B block: inconclusive; PLK1 PBD block: -2%; G9a block: -3%[12.7 µM]; PI5P4Ka inh: 1; HP1b chromo inh: 12%

How did Cc1ccccc1C(=O)N1Cc2cnnn2-c2ccccc2C1C#N (centres undefined) do in these assays?
JMJD2A Tudor: -10%; PLK1 PBD block: 1%; PI5P4Ka inh: 0; HP1b chromo inh: 39%

What do the screens show for `Cc1ccc(C)c(-c2nnc(NC(=O)C3=COCCO3)o2)c1`?
JMJD2A Tudor: 0%; BAZ2B block: inconclusive; PLK1 PBD block: 6%; G9a block: 33%; PI5P4Ka inh: 1; HP1b chromo inh: 81%

Results for O=C1NC(=O)C(=Cc2cc([N+](=O)[O-])ccc2N2CCCCC2)C(=O)N1 ?
JMJD2A Tudor: -20%; BAZ2B block: -12%; PLK1 PBD block: -8%; G9a block: 10%[59 µM]; PI5P4Ka inh: 2; HP1b chromo inh: 24%

What do the screens show for `Cn1ncc2c(NCc3ccc(F)cc3)ncnc21`?
JMJD2A Tudor: -29%; BAZ2B block: 1%; G9a block: -1%[59 µM]; HP1b chromo inh: 68%
